MITF primary = MITF inhibitors, primary screen, biochemical, AlphaScreen, human; Microphthalmia-associated transcription factor (Homo sapiens), O75030; AlphaScreen MITF homodimerization, bead proximity signal; inhibition, % at 2.6 µM; 0.91% of 650,000 active; in the data active means inhibition above about 50%;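 further: 0% = vehicle wells with protein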
FBW7 act = FBW7 E3 ligase activators, primary screen, biochemical, AlphaScreen, human | F-box/WD repeat-containing protein 7 (Homo sapiens), Q969H0 | AlphaScreen FBW7–phospho-cyclin E peptide binding, activator screen | normalized activity (activation), % at 26.1 µM | 0.13% of 650,000 active | AID 1259310, 2017; in the data active means normalized activity above about 1.9%;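 further: purified mutant Fbw7 with reduced substrate affinity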
Target sequence (Q969H0 whole entry, looked up): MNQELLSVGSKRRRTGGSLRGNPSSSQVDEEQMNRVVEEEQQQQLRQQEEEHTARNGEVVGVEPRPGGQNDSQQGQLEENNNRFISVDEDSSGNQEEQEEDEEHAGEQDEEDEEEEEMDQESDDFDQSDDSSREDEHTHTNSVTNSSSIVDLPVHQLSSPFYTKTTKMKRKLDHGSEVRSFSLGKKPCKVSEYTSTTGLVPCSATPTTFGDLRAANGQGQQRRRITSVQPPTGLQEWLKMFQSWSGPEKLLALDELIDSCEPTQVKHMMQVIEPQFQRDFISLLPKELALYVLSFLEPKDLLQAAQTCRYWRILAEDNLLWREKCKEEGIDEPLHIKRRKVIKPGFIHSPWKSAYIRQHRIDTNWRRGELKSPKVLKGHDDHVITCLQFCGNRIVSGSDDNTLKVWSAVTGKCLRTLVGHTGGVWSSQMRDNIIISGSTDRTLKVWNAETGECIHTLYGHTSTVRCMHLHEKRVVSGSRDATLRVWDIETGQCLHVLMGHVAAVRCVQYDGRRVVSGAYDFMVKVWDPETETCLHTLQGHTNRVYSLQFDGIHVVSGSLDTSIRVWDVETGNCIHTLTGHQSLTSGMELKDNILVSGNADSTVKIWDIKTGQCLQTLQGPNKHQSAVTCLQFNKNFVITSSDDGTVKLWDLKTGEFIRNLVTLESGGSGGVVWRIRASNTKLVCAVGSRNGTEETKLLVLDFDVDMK
TEAD-YAP block = TEAD-YAP interaction inhibition, primary screen, TEAD-YAP interaction inhibitor project, luminescence, HEK-TIYL cells. TEAD-Gal4/YAP UAS-luciferase luminescence. inhibition, % at 9.12 µM. 1.4% of 640,000 active; in the data active means inhibition above about 32%;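 further: 0% = median of test compound wells and 100% = reference inhibitor wells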
GPR151 activ = activators of human GPR151, primary screen, cell-based, PathHunter beta-arrestin, luminescence; G-protein coupled receptor 151 (Homo sapiens), Q8TDV0; PathHunter beta-arrestin GPR151 cells; activation, % at 11.2 µM; 1% of 650,000 active; AID 1508602, 2020; in the data active means activation above about 4.9%;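 further: 0% = median of compound wells and 100% = cells with positive control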
MITF inh conf = MITF inhibitors, retest of hits, confirmation, biochemical, AlphaScreen, triplicate; shares compounds with MITF primary; AlphaScreen MITF homodimerization, biotin/His-MITF beads; inhibition, % at 2.6 µM; 16% of 4,700 active; AID 1259372, 2018;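 active means inhibition above a cutoff derived from the DMSO control wells, cut at about 28% in these data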;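 further: 0% = MITF dimer wells with DMSO only; inhibitors lower the bead chemiluminescence by keeping MITF from dimerizing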
AlphaScreen DR = AlphaScreen optical interference compounds, dose response, counter-screen, biochemical, HTS | shares compounds with MITF primary | AlphaScreen optical interference counterscreen, cell-free | IC50, µM | 6% of 480 active; call rule not given here
AS interf ctr = AlphaScreen optical interference compounds, counter-screen for MITF inhibitor project, biochemical, triplicate | shares compounds with MITF primary | LysRS AlphaScreen counterscreen, signal interference | inhibition, % at 2.6 µM | 7.6% of 4,700 active;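 active means inhibition above a cutoff derived from the DMSO control wells, cut at about 30% in these data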
Active calls of the source: *; nt = not tested or not shown. Compounds with a hit are over-represented: about 3.4% of the library has one in this group of screens.

SMILES | MITF primary | FBW7 act | TEAD-YAP block | GPR151 activ | MITF inh conf | AS interf ctr | others
O=C1OC(c2cc(C3=N/C(=C\c4ccccc4)C(=O)O3)cc(C3=N/C(=C/c4ccccc4)C(=O)O3)c2)=N/C1=C\c1ccccc1 | 58* | 0 | 9 | 0 | 30* | 5
COc1ccccc1/C=C/CN1CC(C)OC(C)C1 (stereo unspecified) | 53* | 0 | 2 | 3 | 0 | -2
CCCOc1ccccc1C1C(C(=O)OCCSCC)=C(C)NC2=C1C(=O)CC(c1ccccc1)C2 (stereo unspecified) | 7 | 0 | 9 | 0 | nt | nt
Fc1ccc(C2=CC(c3ccc(F)c(F)c3)n3ncnc3N2)cc1 (stereo unspecified) | -8 | 0 | 7 | 0 | nt | nt
FC(F)(F)C1(C(F)(F)F)N=C(Cc2ccccc2)OC(N2CCOCC2)=N1 | 0 | 0 | 7 | 0 | nt | nt
CC1CN(C2CCC2)Cc2ccccc2O1 (stereo unspecified) | 28 | 2 | 6 | 0 | nt | nt
Fc1ccccc1N1CCN(C2CCN(Cc3ccccc3)CC2)CC1 | 49 | 0 | 1 | -1 | nt | nt
CN(C)CCOCCOc1ccccc1-c1ccccc1 | 87* | 0 | 1 | 1 | 41* | 22 | AlphaScreen DR=>6.5
O=[N+]([O-])c1ccc(CN2CCN(C/C=C/c3ccccc3)CC2)o1 | 65* | 0 | 7 | -1 | 27 | 11
COc1ccc([N+](=O)[O-])cc1NC(=O)c1ccc(F)cc1 | 57* | 0 | -1 | 3 | -12 | -11
COc1ccc(OC)c(CN2CCN(Cc3ccc(Br)cc3)CC2)c1 | 77* | 0 | -3 | -1 | 0 | -1
CCc1cc(CC)c(/C=N/O)c(CC)c1/C=N/O | 9 | 0 | -9 | 1 | nt | nt
CN(C)S(=O)(=O)c1ccc(C(=O)Nc2ncnc3c2CCC3)cc1 | 55* | 1 | 9 | 0 | 5 | -8
Cc1oc2c(c1C(=O)O)C(=O)c1ccccc1C2=O | 0 | 0 | -6 | 1 | nt | nt
O=C(CNCCN1CCOCC1)NCc1ccc2c(c1)OCO2 | 84* | 0 | 7 | 0 | 19 | 14
COc1ccc(CN2CCN(C(=O)c3cccc(F)c3)CC2)cc1Br | 59* | 0 | 3 | -1 | 15 | 15
O=C(CNCCCN1CCOCC1)Nc1ccccc1N1CCOCC1 | 84* | 0 | -2 | 0 | -8 | -7
CCCc1cc(=O)oc2c(CN3CCCCC3)c(O)ccc12 | 11 | 0 | 9 | -2 | nt | nt
Cc1ccc(CNc2c(-c3ccccc3)c(=O)c2=O)cc1 | -1 | 0 | -8 | -1 | nt | nt
O=S(=O)(CCN1CCCCC1)Oc1ccccc1 | 58* | 0 | -7 | -1 | 7 | 19
CCCCCCN(CCCCCC)CC(=O)Nc1c(C)c(CC)nc2ccccc12 | 69* | 0 | 9 | 1 | 7 | 6
CCCN(CCO)Cc1cccc2ccccc12 | -4 | 0 | -3 | 2 | nt | nt
O=C(NCc1ccccc1)NC1(C(=O)N2CCCC2)CCCCC1 | 68* | -1 | -1 | -1 | 9 | 32*
FC(F)(F)c1ccc(Cn2cnc3c(NC4CC4)nc(-c4csc5ccccc45)nc32)cc1 | 4 | 0 | -6 | 1 | nt | nt
Cc1ccc(C(=O)NCc2ccccc2)o1 | 10 | 0 | 3 | 0 | nt | nt
SMILES | MITF primary | FBW7 act | TEAD-YAP block | GPR151 activ | MITF inh conf | AS interf ctr | others
CCOc1ccc(C2C(C#N)=C(SCC(N)=O)NC(=O)[C@H]2C(=O)OC)cc1 (stereo partly specified) | -13 | 0 | -17 | 0 | nt | nt
Nc1nncn1C(=O)COc1ccccc1 | -15 | 0 | -3 | 1 | nt | nt
O=C(Cc1ccccc1)n1nc(-c2cccnc2)nc1NCc1cccs1 | 57* | 1 | -16 | 0 | -4 | -5
CCOc1cc(C=C2C(=O)NC(=O)NC2=O)ccc1OC | 12 | 0 | 14 | -2 | nt | nt
O=C(NCC(c1cccs1)S(=O)(=O)c1ccc(Cl)cc1)c1ccco1 (stereo unspecified) | 70* | 2 | -3 | 2 | 59* | -15 | AlphaScreen DR=>6.6
COc1ccc2nc(NCCNC(=S)NCc3ccco3)c(C#N)cc2c1 | 10 | 0 | -6 | -1 | nt | nt
CCCCOc1ccccc1/C=C1/SC(N2CCN(C(C)=O)CC2)=NC1=O | -7 | 0 | -7 | 2 | nt | nt
CN1CCN(CC(=O)c2ccccc2F)CC1 | 78* | 0 | 4 | 0 | 10 | 15
c1ccc(-c2nccc(NCc3nc4ccccc4[nH]3)n2)cc1 | 4 | 0 | -4 | -1 | nt | nt
CC(Nc1cc(N2CCOCC2)ccc1[N+](=O)[O-])c1ccc(Br)cc1 (stereo unspecified) | 1 | 0 | 12 | 0 | nt | nt
COc1cccc(COC(=O)Nc2cc(F)c(-c3cn[nH]c3)cc2OCCN(C)C)c1 | 80* | 1 | -5 | 0 | 47* | 5
COc1ccc(CN2CCN(C(=O)c3cccc(Cl)c3)CC2)c(OC)c1 | 54* | 0 | 1 | 1 | 5 | 16
CC(C)CCNC(=O)c1cc(=O)[nH]c2ccc(Br)cc12 | 4 | 0 | 2 | 0 | nt | nt
COc1ccc(C(=O)n2nc(-c3ccco3)nc2N)cc1 | 80* | -1 | -1 | -1 | 78* | 49*
CC1CCN(Cc2csc(N)n2)CC1 | 53* | 0 | 5 | 4 | 16 | 13
O=C(CN1CCN(Cc2nc(-c3ccco3)cs2)CC1)N1CCCC1 | 60* | -1 | -4 | 0 | 9 | 5
CCOc1ccc(-n2c(=S)sc3c(=O)n(-c4ccccc4)c(SCc4cccc([N+](=O)[O-])c4)nc32)cc1 | -6 | 0 | 11 | 0 | nt | nt
O=C(c1ccc([N+](=O)[O-])cc1)N1CCSC1c1ccc(Br)cc1 (stereo unspecified) | 70* | 2 | 0 | -1 | -13 | -3
O=C(c1ccncc1)N1CCN(C2CCCCCC2)CC1 | 82* | 0 | -1 | 2 | -2 | 0
CCC(C)C(=O)NCc1nnc2n1CCN(C/C=C/c1ccco1)CC2 (stereo unspecified) | 60* | 0 | 7 | 1 | 77* | -8 | AlphaScreen DR=>6.5
O=C(N/N=C/C=C\c1ccco1)c1ccccn1 | 101* | 0 | -56 | 0 | 94* | 69*
O=C(CSc1nnc2scc(-c3ccccc3)n12)N1CCCCCC1 | 21 | 1 | -3 | -2 | nt | nt
O=C(Nc1cccc(C(F)(F)F)c1)NC1(C(F)(F)F)Oc2ccc(Cl)cc2O1 (stereo unspecified) | 9 | 0 | -23 | 0 | nt | nt
OCC1(Cc2cccc(Cl)c2)CCCN(Cc2ccccn2)C1 (stereo unspecified) | 1 | 0 | -1 | -1 | nt | nt

Screening results as filed in PubChem.
